According to PubChem BioAssay (NCATS):
Inconclusive results are not listed. Entries that show only a call come without a potency. Activity calls are given as the source filed them. Unless noted, the call rests on the fitted dose curve; in most records, active means well fitted curve in the direction sought with a large enough effect; inconclusive means small, poorly fitted or top-dose-only effect, or another doubt; inactive means no such curve, though single readings can be large; an effect the other way counts as inactive or inconclusive.

What was measured:
[1] = qHTS to identify inhibitors of the type 1 interferon - major histocompatibility complex class I in skeletal muscle: primary screen against the NCATS Mechanism Interrogation Plate v5.0 (MIPE) Libary (AID 1347411); further: nearly all actives have a fitted effect of over 65% in size
In short: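 Cells were genome-edited human myoblasts carrying a HiBit tag on endogenous HLA-B. They were treated with IFN-beta (4.0 ng/ml) and titrated compounds (top 46 uM) for 24 hrs before lytic HiBiT detection.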

[2] = target: Calcium and integrin-binding protein 1 (Homo sapiens) (UniProt Q99828); assay: Primary qHTS for Identification of Calcium Integrin Binding Protein 1 (CIB1) Competitor (AID 1508620); further: potency means the concentration at half of the fitted maximal effect;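 on activity change, negative = inhibition: GST tagged CIB1 binding a fluorescein labelled alphaIIb integrin peptide tracer; top concentration of the series differs between compounds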
In short: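 Fluorescence polarization competition: GST-tagged CIB1 (1 uM final) preincubated with compound 15 min at room temperature, then FITC-labelled alphaIIb peptide (100 nM final) added. After 15 min at room temperature, polarization read at Ex 480/Em 540.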

[3] = target: Cytochrome P450 2D6 (Homo sapiens) (UniProt P10635); assay: Cytochrome P450 family 2 subfamily D member 6 (CYP2D6) small molecule antagonists: luciferase biochemical (cell-free) qHTS assay (AID 1645840; active means well fitted curve in the direction sought with a large enough effect in the repeat runs; an effect the other way counts as inactive or inconclusive; further: nearly all actives have a fitted effect of over 55% in size; further: potency means the concentration at half of the fitted maximal effect; on activity change, negative = inhibition: series mostly up to about 57 µM)
In short: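 P450-Glo luminescent screen: recombinant CYP2D6 enzyme–proluciferin substrate mix preincubated with compound 10 min at room temperature, then NADPH regeneration added for 1 h at room temperature. Detection reagent added for 20 min; luciferin light read as relative luminescence units.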

[4] = Primary qHTS for inhibitors of nuclear receptor binding SET domain protein 2 (NSD2) in an isogenic RCH-ACV NSD2 p.E1099K mutant (9B) (AID 1645876); further: nearly all actives have a fitted effect of over 70% in size
[5] = Primary qHTS for inhibitors of nuclear receptor binding SET domain protein 2 (NSD2) in an RCH-ACV wild type WT cells (2C) (AID 1645877); further: nearly all actives have a fitted effect of over 70% in size; further: potency means the concentration at half of the fitted maximal effect
[6] = qHTS assay for small molecule disruptors of mitochondrial membrane potential screened against the NCATS CANVASS Library (AID 1347389); further: series mostly up to about 46 µM; nearly all actives have a fitted effect of over 60% in size
In short: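 Compounds tested in 11-point qHTS series on HepG2 cells for 1 hr; membrane-potential dye added for 30 min at 37C. Lower red-to-green ratio indicates loss of potential.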

[7] = Secretion counterscreen for inhibitors of the SERCaMP assay screened against the NCATS CANVASS Library (AID 1347390);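 further: light from luciferase secreted into medium read as a measure of general secretion; series mostly up to about 77 µM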
In short: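 Luminescence from constitutively secreted GLuc in SH-SY5Y-GLuc STOP cells, read after coelenterazine addition, served as read-out. Compounds tested 0.001 - 77 uM for 20 h at 37C; Brefeldin A as positive control.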

[8] = qHTS for activators of Nrf2/ARE signaling pathway screened against the NCATS CANVASS Library (AID 1347391); further: nearly all actives have a fitted effect of over 60% in size
In short: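 Cells carrying an ARE-driven beta-lactamase reporter (HepG2 background) are dosed for 16 h, then stained with CCF4. Cell viability in the same wells is measured by CellTiter-Glo luminescence.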

[9] = qHTS for activators of dead-cell proteases activity screened against the NCATS CANVASS Library (AID 1347392);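 further: luminescence from protease leaking out of membrane-damaged cells cleaving impermeant substrate; rising signal means more cytotoxicity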
In short: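 HepG2 cells, 2000/well, attached 18 h at 37C, then exposed to compounds (11-point qHTS) for 5 h. Dead-cell protease release read as luminescence from cell-impermeant AAF-aminoluciferin substrate after 15 min at room temperature.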

[10] = qHTS for inhibitors of ER calcium dysfunction: SERCaMP assay screened against the NCATS CANVASS Library (AID 1347393);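 further: series mostly up to about 77 µM; lower secreted reporter signal means inhibitor of ER calcium depletion; nearly all actives have a fitted effect of over 40% in size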
In short: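 SH-SY5Y GLuc-SERCaMP, 1000 cells/well, 4 h attach; cpd 16 h, 37C/5% CO2; thapsigargin (added as 6x 600 nM) 4 h; coelenterazine; luminescence. Reduced reporter release = ER Ca stabilization.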

[11] = Viability qHTS for inhibitors of the SERCaMP assay screened against the NCATS CANVASS Library (AID 1347400); further: series mostly up to about 92 µM; nearly all actives have a fitted effect of over 70% in size
In short: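 Cytotoxicity counter-screen: ATP content (CellTiter-Glo luminescence) of SH-SY5Y-GLuc SERCaMP MJH297 cells after 48 h at 37C with compounds in an 11-point qHTS series.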

[12] = Redox Reaction Profiling qHTS: Assay Interference Panel against the NCATS CANVASS Library (AID 1347401)
In short: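 Compounds in 11-point series incubated with 5 uM resazurin and 200 uM DTT in 50 mM HEPES pH 7.3, 50 mM NaCl. Resorufin fluorescence (Ex 525/Em 598) read before and after 15 min in the dark.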

[13] = target: Calcium and integrin-binding protein 1 (Homo sapiens) (UniProt Q99828); assay: Confirmatory qHTS for Identification of Calcium Integrin Binding Protein 1 (CIB1) Competitor (AID 1508617); conditions: CIB1 binding competition assay, biochemical qHTS; further: potency means the concentration at half of the fitted maximal effect; nearly all actives have a fitted effect of over 65% in size
In short: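 FP competition: CIB1-GST (1 uM final) in 5 mM HEPES pH 7.4, 125 mM NaCl, 5 mM CaCl2, 0.01% Tween20 preincubated 15 min RT with compounds (up to 114 uM), then FITC-alphaIIb peptide (100 nM), 15 min RT; Ex 480/Em 540.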

[14] = target: Cytochrome P450 2C9 (Homo sapiens) (UniProt P11712); assay: Cytochrome P450 family 2 subfamily C member 9 (CYP2C9) small molecule antagonists: luciferase biochemical (cell-free) qHTS assay (AID 1645842; active means well fitted curve in the direction sought with a large enough effect in the repeat runs; an effect the other way counts as inactive or inconclusive; further: nearly all actives have a fitted effect of over 55% in size; further: potency means the concentration at half of the fitted maximal effect; on activity change, negative = inhibition: series mostly up to about 57 µM)
In short: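 Luminescence, after 20 min with luciferin detection reagent, reflected CYP2C9 turnover during a 1 h NADPH-driven reaction at 37C. Enzyme-substrate mix contained 0.4% bovine serum albumin and was preincubated with compound 10 min at room temperature.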

[15] = target: N-terminal Xaa-Pro-Lys N-methyltransferase 1 (Homo sapiens) (UniProt Q9BV86); assay: Confirmatory qHTS for Inhibitors of N-terminal methyltransferase 1 (NTMT1): MTaseGlo Assay (AID 1645874); further: potency means the concentration at half of the fitted maximal effect; nearly all actives have a fitted effect of over 65% in size
In short: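 NTMT1 (125 nM) preincubated 15 min with compound and 100 uM SAM, then 1 uM SPKRIA peptide added for 30 min at room temperature. SAH detected by MTase-Glo luminescence; normalized to no-enzyme and DMSO controls, fitted to 4-parameter Hill.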

Calcium and integrin-binding protein 1 (Homo sapiens), sequence (Q99828 whole entry, looked up): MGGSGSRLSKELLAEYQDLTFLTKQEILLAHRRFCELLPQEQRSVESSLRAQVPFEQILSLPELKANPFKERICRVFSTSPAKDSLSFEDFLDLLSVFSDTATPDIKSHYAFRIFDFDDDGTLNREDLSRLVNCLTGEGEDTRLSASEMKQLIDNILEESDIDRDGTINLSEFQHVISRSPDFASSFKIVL
Cytochrome P450 2C9 (Homo sapiens), sequence (P11712 whole entry, looked up): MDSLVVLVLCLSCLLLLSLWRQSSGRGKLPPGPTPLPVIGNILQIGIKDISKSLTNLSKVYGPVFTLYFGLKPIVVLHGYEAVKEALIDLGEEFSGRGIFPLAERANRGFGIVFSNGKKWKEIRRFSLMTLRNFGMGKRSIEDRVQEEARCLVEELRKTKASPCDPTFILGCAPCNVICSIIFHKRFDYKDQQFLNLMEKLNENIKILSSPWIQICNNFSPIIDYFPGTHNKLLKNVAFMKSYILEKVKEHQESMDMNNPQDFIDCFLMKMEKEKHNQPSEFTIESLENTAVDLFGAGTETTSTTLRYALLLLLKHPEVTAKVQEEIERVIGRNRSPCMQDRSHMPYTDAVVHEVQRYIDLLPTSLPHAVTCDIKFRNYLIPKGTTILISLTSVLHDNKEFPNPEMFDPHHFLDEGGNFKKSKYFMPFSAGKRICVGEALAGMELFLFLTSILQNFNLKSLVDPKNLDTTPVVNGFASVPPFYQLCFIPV
Cytochrome P450 2D6 (Homo sapiens), sequence (P10635 whole entry, looked up): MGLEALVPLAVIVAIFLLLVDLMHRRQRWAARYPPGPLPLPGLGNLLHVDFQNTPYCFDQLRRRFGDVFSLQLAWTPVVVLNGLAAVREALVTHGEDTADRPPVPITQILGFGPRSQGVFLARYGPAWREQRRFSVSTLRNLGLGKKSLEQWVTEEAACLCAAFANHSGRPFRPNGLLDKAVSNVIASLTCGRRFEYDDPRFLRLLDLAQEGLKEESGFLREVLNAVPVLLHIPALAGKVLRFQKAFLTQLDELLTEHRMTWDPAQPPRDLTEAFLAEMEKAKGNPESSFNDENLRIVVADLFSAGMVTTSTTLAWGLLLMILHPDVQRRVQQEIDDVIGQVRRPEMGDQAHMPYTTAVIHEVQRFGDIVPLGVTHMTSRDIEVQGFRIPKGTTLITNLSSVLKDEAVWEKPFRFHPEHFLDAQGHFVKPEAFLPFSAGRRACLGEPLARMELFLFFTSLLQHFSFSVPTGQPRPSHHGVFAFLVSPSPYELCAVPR
N-terminal Xaa-Pro-Lys N-methyltransferase 1 (Homo sapiens), sequence (Q9BV86 whole entry, looked up): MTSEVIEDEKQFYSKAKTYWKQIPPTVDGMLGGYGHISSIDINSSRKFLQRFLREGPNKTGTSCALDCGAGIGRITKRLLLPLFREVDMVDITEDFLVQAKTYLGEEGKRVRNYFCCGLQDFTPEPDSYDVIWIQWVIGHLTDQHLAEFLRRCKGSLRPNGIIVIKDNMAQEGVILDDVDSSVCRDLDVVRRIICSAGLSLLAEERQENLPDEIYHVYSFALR

With `COCCCc1sc(-c2ccccc2)nc1C(=O)Nc1ccccc1-c1nc2cc(CN3CCCC3)cnc2s1` the outcome [1] was “inactive” and the Potency [2] was “inactive”.
For `CCCCC(=O)N1c2ccccc2NC2=C(C(=O)CCC2)C1c1ccccc1Cl` (stereo unspecified), the Potency [2] was “inactive”.
In the case of `C=C(C)[C@@H]1CC[C@]2(C(=O)O)CC[C@]3(C)[C@H](CCC4[C@@]5(C)CCC(=O)C(C)(C)C5C(O)C[C@]43C)C12` (stereo partly specified), the Potency [2] is reported as “inactive”.
With `Cc1cccc(-c2nn3c(c2-c2ccnc4ccc(C(N)=O)cc24)CCC3)n1` the outcome [1] was “inactive”, the Potency [2] was “inactive” and the Potency [3] was “inactive”. The Potency [4] was “inactive” and the Potency [5] was “inactive”.
For `N#CN1CCC[C@@H](n2nc(-c3ccc(Oc4ccc(F)cc4F)cc3)c(C(N)=O)c2N)C1`, the outcome [1] was “inactive”, the Potency [2] was “inactive” and the Potency [5] was 16.6 µM (active).
In the case of `CC1(C)CC[C@]2(C(=O)O)CC[C@]3(C)C(=CCC4[C@@]5(C)CC[C@H](O[C@H]6O[C@H](C(=O)O)[C@@H](O)[C@H](O[C@@H]7O[C@H](CO)[C@H](O)[C@H](O)[C@H]7O)[C@H]6O)C(C)(C)C5CC[C@]43C)[C@@H]2C1` (stereo partly specified), the Potency [2] is reported as “inactive”.
In the case of `C/C(=C\CC/C(C)=C/CC[C@]1(C)CCc2cc(O)cc(C)c2O1)CC/C=C(\C)C(=O)O`, the outcome [6] is reported as “inactive”, the outcome [7] is reported as “inactive” and the Potency [8] is reported as “inactive”. For the same molecule, the outcome [9] was “inactive”, the Potency [10] was “inactive” and the outcome [11] was “inactive”. The outcome [12] was “inactive”, the Potency [2] was “inactive” and the Potency [4] was “inactive”. For the same molecule, the Potency [5] was “inactive”.
With `Cc1c(Cc2ccc3ccccc3n2)c2cc(F)ccc2n1CC(=O)O` the Potency [13] was 50.1 µM (active), the Potency [2] was 44.7 µM (active) and the Potency [3] was “inactive”. For the same molecule, the Potency [4] was “inactive” and the Potency [5] was “inactive”.
For `CC(C)[C@](O)(c1ccc2cc(OC(F)F)c(OC(F)F)cc2c1)c1cn[nH]n1`, the outcome [1] was “inactive” and the Potency [2] was “inactive”.
For `CNc1nc(C)nc(N[C@H]2CCC[C@@H](C(=O)NCc3ccc(C#N)cc3C(F)(F)F)C2)n1`, the outcome [1] was “inactive”, the Potency [2] was “inactive” and the Potency [14] was “inactive”. The Potency [4] was “inactive” and the Potency [5] was “inactive”.
For `O=C(COCC(=O)N1CCN(C(c2ccccc2)c2ccccc2)CC1)Nc1ccc(Cl)cc1C(=O)O`, the outcome [1] was “inactive”, the Potency [2] was “inactive” and the Potency [3] was “inactive”. The Potency [4] was “inactive” and the Potency [5] was “inactive”.
In the case of `N#Cc1cccc(-c2c[nH]c3ncnc(N4CCOCC4)c23)c1`, the outcome [1] is reported as “inactive”, the Potency [14] is reported as 2.39 µM (active) and the Potency [15] is reported as 39.8 µM (active).
In the case of `COc1ccc(CC(NC(C)=O)C(=O)O)cc1` (stereo unspecified), the Potency [13] is reported as 50.1 µM (active), the Potency [4] is reported as “inactive” and the Potency [5] is reported as “inactive”.
With `CCCCOc1nc(N)c2c(n1)N(Cc1cccc(CN3CCCC3)c1)CC(=O)N2` the outcome [1] was “inactive”, the Potency [2] was “inactive” and the Potency [3] was 3.38 µM (active). The Potency [14] was “inactive”, the Potency [4] was “inactive” and the Potency [5] was “inactive”.
For `CN1CCCC1Cc1c[nH]c2ccc(CCS(=O)(=O)c3ccccc3)cc12` (stereo unspecified), the Potency [2] was “inactive”.
For `COc1cccc(OC)c1-c1cc(C(=O)N[C@@H](CC(C)C)C(=O)O)nn1-c1ccnc2cc(Cl)ccc12`, the Potency [2] was “inactive” and the Potency [3] was 23.9 µM (active).
In the case of `CCCNCCOc1ccc(NC(=O)c2c[nH]c3c2C(=O)CCC3)cc1F`, the Potency [2] is reported as “inactive”, the Potency [3] is reported as “inactive” and the Potency [14] is reported as “inactive”.
With `COc1cccc(CN(C(=O)CC(C)(C)C)C2CC(C(=O)N3CCNCC3)N(Cc3ccc4c(c3)OCO4)C2)c1` (stereo unspecified) the Potency [2] was “inactive” and the Potency [3] was 26.8 µM (active).
In the case of `COc1c2c(c(C)c3c1C(=O)OC3)OC1(C)CC(O)C34OC(OC)(CC(O)C3(C)C1C2)OC4(C)C` (stereo unspecified), the Potency [2] is reported as “inactive”.
With `COc1cc(Cc2cnc(N)nc2N)c(C(C)C)cc1OC` the Potency [2] was “inactive” and the Potency [3] was “inactive”.
With `C[C@@H]1O[C@@H](O[C@H]2[C@H](OC(=O)[C@]34CCC(C)(C)C[C@H]3C3=CCC5[C@@]6(C)CC[C@H](O[C@@H]7O[C@H](CO[C@@H]8OC[C@H](O)[C@H](O)[C@H]8O)[C@@H](O)[C@H](O)[C@H]7O)C(C)(C)C6CC[C@@]5(C)[C@]3(C)C[C@H]4O)OC[C@@H](O)[C@@H]2O)[C@H](O)[C@H](O[C@@H]2OC[C@](O)(CO)[C@H]2O)[C@H]1O[C@@H]1OC[C@H](O)[C@H](O[C@@H]2OC[C@@H](O)[C@H](O)[C@H]2O)[C@H]1O` (stereo partly specified) the activity change, negative = inhibition [2] was 2.98% [at 12.4 µM] (inactive).
In the case of `CC1(C)CC[C@]2(C(=O)O[C@@H]3O[C@H](CO)[C@@H](O)[C@H](O)[C@H]3O)[C@H](O)C[C@]3(C)C(=CCC4[C@@]5(C)CC[C@H](O[C@@H]6OC[C@@H](O)[C@H](O)[C@H]6O)[C@@](C)(C(=O)O)C5CC[C@]43C)[C@@H]2C1` (stereo partly specified), the Potency [2] is reported as “inactive”.
With `O=C(OC(C(F)(F)F)C(F)(F)F)N1CCN(Cc2cccc(Oc3ccccc3)c2)CC1` the Potency [2] was “inactive”, the Potency [3] was 1.51 µM (active) and the Potency [14] was 19 µM (active).
With `Cc1onc(-c2c(Cl)cccc2Cl)c1CC(=O)NCc1ccc(OCC(F)(F)F)nc1` the Potency [2] was “inactive” and the Potency [3] was 19 µM (active).
With `NC[C@H]1CCC[C@@H](CNC(=O)[C@@H](Cc2c[nH]c3ccccc23)NC(=O)N2CCC3(C=Cc4ccccc43)CC2)C1` the Potency [2] was “inactive” and the Potency [3] was 10.5 µM (active).
With `CC(C)NC(=O)c1ccc(C#Cc2ccncc2)cn1` the Potency [2] was “inactive”, the Potency [3] was “inactive” and the Potency [14] was 0.601 µM (active).
In the case of `COc1ccccc1N1CCN(CCCCNC(=O)c2ccc(-c3cscn3)cc2)CC1`, the Potency [2] is reported as “inactive” and the Potency [3] is reported as 6.01 µM (active).
For `CCNC(=O)OC1CCN(c2nncc3cc(OC)c(OC)cc23)CC1`, the Potency [2] was “inactive”, the Potency [3] was 16.9 µM (active) and the Potency [14] was 15.1 µM (active).
For `CN1CCc2cc(Cl)c(O)cc2[C@@H](c2cccc3c2OCC3)C1`, the Potency [2] was “inactive”, the Potency [3] was 0.477 µM (active) and the Potency [14] was “inactive”.
For `O=C(NC/C=C/CN1CCN(c2cccc(Cl)c2Cl)CC1)c1ccc(-c2ccccn2)cc1`, the Potency [2] was “inactive”, the Potency [3] was 1.2 µM (active) and the Potency [14] was 10.7 µM (active).
